GPT2 inh = blocks human glutamate pyruvate transaminase 2; Recombinant GPT2, coupled pyruvate oxidase/HRP Amplex Red fluorescence; actives 0.25% (n = 100,000); Potency, µM (top dose mostly 57.7 µM), for the others: top-dose activity change, negative = inhibition, hits mostly inhibitors; further: on the % scale 0 is the no-effect control and ±100 the full control effect; nearly all actives have a fitted effect of over 60% in size
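Inhibition is scored from Amplex Red fluorescence generated when pyruvate oxidase and HRP act on pyruvate released by GPT2. Reactions contain 10ng/uL enzyme, 250uM a-KG and 2mM L-alanine and run 30 min at room temperature.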
3T3 cytotox = NIH 3T3 cell cytotoxicity; actives 4.3% (n = 94,000); AID 1345082; Potency, µM (doses to about 96.7 µM), inactives show at the top dose activity change, negative = cytotoxicity, most hits filed as inhibitors; NIH 3T3 viability, CellTiter-Glo ATP luminescence, 48-72 h; further: on the % scale 0 is the no-effect control and ±100 the full control effect; nearly all actives have a fitted effect of over 55% in size
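Luminescent ATP readout (CellTiter-Glo, 10 min RT) after 48 or 72 hr compound exposure of NIH 3T3 cells seeded at 400 cells/well in 1536-well format; quantitative HTS.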
hNpr1 antagonist = antagonists of human natriuretic peptide receptor Npr1. P16066. HEK293 hNpr1 GloSensor cGMP, ANP-stimulated luminescence. Potency, µM (series often up to 46.3 µM), without a hit: at the top dose activity change, negative = inhibition, actives largely listed as inhibitors. actives 1.6% (n = 76,000). AID 1347048; calls by dose curve; further: on the % scale 0 is the no-effect control and ±100 the full control effect; nearly all actives have a fitted effect of over 60% in size
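HEK293 cells stably expressing human Npr1 and cGMP GloSensor pGS-40F, loaded 2 h with 2% GloSensor reagent, given compound 30 min at room temperature. Luminescence read before and 20 min after 0.1 nM hNppA.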
FLuc inh-1 = blocks purified firefly luciferase enzyme activity | P08659 | AID 1347043 | Potency, µM (doses to about 115 µM), most hits filed as inhibitors | actives 2.5% (n = 76,000) | purified P. pyralis luciferase, luminescence, biochemical; further: on the % scale 0 is the no-effect control and ±100 the full control effect; nearly all actives have a fitted effect of over 65% in size
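Luminescence read by CCD imager after adding enzyme (10nM final) to wells holding compound, titrated in qHTS. Substrates 10uM each D-luciferin and ATP; buffer 50mM Tris acetate pH 7.5, 10mM Mg acetate, Tween-20, BSA.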
HEK cytotox = kills HEK 293 cells; HEK 293 viability, ATP luminescence (CellTiter-Glo), 48-72 h; Potency, µM (top dose mostly 115 µM), without a hit: at the highest dose activity change, negative = cytotoxicity, most hits filed as inhibitors; actives 6.6% (n = 94,000); further: on the % scale 0 is the no-effect control and ±100 the full control effect; nearly all actives have a fitted effect of over 60% in size
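Luminescence from cellular ATP, measured with CellTiter-Glo, indicates HEK 293 viability. Cells plated at 250 cells/well are treated with compound for 48 or 72 hr at 37 degree Celsius before reagent addition.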
FLuc SDR no ATP = firefly luciferase binding stabilization, ATP absent; shares compounds with FLuc inh-1; Purified FLuc-C-HiBiT, Nano-Glo HiBiT luminescence, no ATP; Potency, µM (top dose mostly 32.7 µM), inactives show top-dose activation (signal gain), actives largely listed as activators; actives 7.8% (n = 1,300); AID 1963318; further: nearly all actives have a fitted effect of over 55% in size
FLuc SDR ATP = firefly luciferase binding stabilization, ATP added | actives 8.7% (n = 1,300) | shares compounds with FLuc inh-1 | Potency, µM (titrated, usually from 32.7 µM), without a hit: at the top dose activation (gain of signal), hits mostly activators | purified FLuc-C-HiBiT + ATP, HiBiT complementation luminescence | AID 1963319;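 further: signal reports ligand binding via conformational change of the enzyme rather than luciferase catalysis; % of control where 0% means no effect; nearly all actives have a fitted effect of over 55% in size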
FLuc inh-2 = inhibitors of firefly luciferase enzymatic activity; shares compounds with FLuc inh-1; Potency, µM (series often up to 32.7 µM), without a hit: at the top dose activity change, negative = inhibition, actives largely listed as inhibitors; purified FLuc-C-HiBiT enzyme, luciferin luminescence; actives 42% (n = 1,300); further: on the % scale 0 is the no-effect control and ±100 the full control effect; nearly all actives have a fitted effect of over 70% in size
An asterisk follows results filed as active; [ ] = dose if it differs, or a comment. A selection: hits, their analogues and other compounds. The true share with any hit is near 10%. Unless noted, the call rests on the fitted dose curve; in most records, active means well fitted curve in the direction sought with a large enough effect; inconclusive means small, poorly fitted or top-dose-only effect, or another doubt; inactive means no such curve, though single readings can be large; an effect the other way counts as inactive or inconclusive. Potency means the concentration at half of the fitted maximal effect.

What do the screens show for `CC(C)NC(=O)N[C@H]1CCN2C(=O)c3ccccc3NC(=O)[C@@H]2C1`?
GPT2 inh: -6%[88.5 µM]; 3T3 cytotox: -4%[174 µM]; hNpr1 antagonist: 5%[70.6 µM]; FLuc inh-1: inactive; HEK cytotox: -21%[172 µM]

What do the screens show for `Fc1ccc(Cc2cn3cc(-c4ccc(F)cc4)nc3s2)cc1`?
FLuc SDR no ATP: inconclusive; FLuc SDR ATP: inconclusive; FLuc inh-2: 0.88µM*

What do the screens show for `Fc1ccc(-n2ncc3c(N4CCC(Cc5ccccc5)CC4)ncnc32)cc1`?
FLuc SDR no ATP: 15%; FLuc SDR ATP: 8%; FLuc inh-2: 1%

What do the screens show for `Cc1c(NC(=O)Cc2ccccc2)cccc1-c1nc2ccccc2s1`?
FLuc SDR no ATP: inconclusive; FLuc SDR ATP: 17%; FLuc inh-2: inconclusive

How did O=C(Nc1cccc(-c2nc3ccccc3[nH]2)c1)c1ccccc1F do in these assays?
FLuc SDR no ATP: 19%; FLuc SDR ATP: 11%; FLuc inh-2: inconclusive

How did Cc1ccc2nc(-c3ccc(N=Nc4cc(S(=O)(=O)O)c5ccccc5c4O)cc3)sc2c1S(=O)(=O)O do in these assays?
FLuc SDR no ATP: 2%; FLuc SDR ATP: 2%; FLuc inh-2: 12µM*

Results for CCn1c(=O)c(C(=O)Nc2ccc(C(C)=O)cc2)nc2ccccc21 ?
FLuc SDR no ATP: inconclusive; FLuc SDR ATP: inconclusive; FLuc inh-2: inconclusive

How did CN(C)C(=O)c1ccc(-c2cccc(-c3ccn(CC4CC4)n3)c2)o1 do in these assays?
GPT2 inh: inconclusive; 3T3 cytotox: inconclusive; hNpr1 antagonist: inconclusive; FLuc inh-1: 7.1µM*; HEK cytotox: inconclusive; FLuc SDR no ATP: 24%; FLuc SDR ATP: inconclusive; FLuc inh-2: 7.9µM*

Results for CCn1cc(-c2ccc(Cl)cc2)cc1C(=O)O ?
GPT2 inh: -3%; 3T3 cytotox: -21%; hNpr1 antagonist: 1%; FLuc inh-1: inconclusive; HEK cytotox: -9%; FLuc SDR no ATP: 13%; FLuc SDR ATP: 11%; FLuc inh-2: -10%

Results for COc1ccc(C(=O)NCCn2ccn3nc(-c4ccc(C)cc4C)cc3c2=O)c(C)c1 ?
GPT2 inh: inactive; 3T3 cytotox: inconclusive; hNpr1 antagonist: inconclusive; FLuc inh-1: 3.5µM*; HEK cytotox: inconclusive; FLuc SDR no ATP: 24%; FLuc SDR ATP: 15%; FLuc inh-2: 5µM*

How did C[S+](=O)([O-])N1CCN(CCCn2nc3n(c2=O)CCCC3)CC1 do in these assays?
3T3 cytotox: -7%[138 µM]; HEK cytotox: inactive

How did O=C1CCC2(C(=O)NCCc3ccccc3)CCCC=C2N1c1ccccc1 (centres undefined) do in these assays?
GPT2 inh: inactive; 3T3 cytotox: -14%; hNpr1 antagonist: -23%; FLuc inh-1: 3.2µM*; HEK cytotox: inconclusive; FLuc SDR no ATP: 11%; FLuc SDR ATP: 20%; FLuc inh-2: inconclusive

What do the screens show for `CC1(C(=O)NCc2ccc(F)cc2)CCCc2cnc(Nc3cccnc3)nc21` (centres undefined)?
GPT2 inh: 1%[88.5 µM]; 3T3 cytotox: inconclusive; hNpr1 antagonist: -9%[70.6 µM]; FLuc inh-1: inactive; HEK cytotox: -16%[172 µM]
